The entries come from a sample that favours hits as a whole.
Pf Dd2 inh: Plasmodium falciparum Dd2 growth inhibition; AID 1347417; Potency, µM (titrated, usually from 28.9 µM), actives largely listed as inhibitors; P. falciparum Dd2 growth, SYBR Green, 72 h; 4.3% of 120,000 active; active = well fitted inhibition curve with a large enough effect; note: nearly all actives have a fitted effect of over 65% in size
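Readout: SYBR Green fluorescence, 485 nm excitation, 535 nm emission, after ~16 h lysis at 37C. Before that, Dd2-infected red cells (2.5% hematocrit) grew 72 h with compound, 29 uM top final concentration.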
A number is an active result; [ ] = remark or other dose.

How did Cn1nnnc1C1CCCN(C(=O)CCc2ccccc2)C1 (stereo not given) do in these assays?
Pf Dd2 inh: inactive

How did CCOC(=O)C1CCCN(C(=O)C2CC(c3ccc(OC)c(OC)c3)CN(C(=O)COC)C2)C1 (stereo not given) do in these assays?
Pf Dd2 inh: inactive

Results for Cc1ccc(N2CCN(c3nc4ccc(C(=O)c5ccccc5)cc4n4cnnc34)CC2)c(C)c1 ?
Pf Dd2 inh: inactive

What do the screens show for `O=C(NC1CCC1)c1ccc2c(c1)C1(CCN(CC3CC3)C1)CN2Cc1ccccc1` (stereo not given)?
Pf Dd2 inh: 14µM

How did CN1CCN(c2nc3c(c(=O)[nH]2)CCN(Cc2ccccc2Br)CC3)CC1 do in these assays?
Pf Dd2 inh: inactive[5.79 µM]

What do the screens show for `CCc1noc(C)c1C(=O)N1CC[C@@]2(O)CCN(S(C)(=O)=O)C[C@H]2C1`?
Pf Dd2 inh: inactive

What do the screens show for `Clc1ccccc1C1Cn2cnc(-c3nc(-c4cccnc4)no3)c2CO1` (stereo not given)?
Pf Dd2 inh: 4.5µM

How did CCOC(=O)C[C@@H]1C[C@@H](C(C)C)[C@H](CNC(=O)c2ccc(F)cc2)C=C1C do in these assays?
Pf Dd2 inh: 11.2µM

What do the screens show for `Cc1nccn1CC(=O)N1CCC2(CC1)CNC(C(=O)O)C2` (stereo not given)?
Pf Dd2 inh: inactive

Results for Cc1nc(-c2ccc(F)cc2)n(CC(=O)Nc2ccc(C(C)C)cc2)c(=O)c1CCO ?
Pf Dd2 inh: 7.1µM

Results for COc1ccc(N2CCN(Cc3cc(=O)oc4ccc(OC)cc34)CC2)cc1 ?
Pf Dd2 inh: inactive

How did CCc1ccc(CN2CC(C(=O)NCc3ccncc3)C3(CCOCC3)C2)cc1 (stereo not given) do in these assays?
Pf Dd2 inh: inactive

Results for O=C(c1ccc(Cl)s1)N1CCC(n2cc(-c3nc(-c4ccccc4)no3)nn2)C1 (stereo not given) ?
Pf Dd2 inh: inactive

How did CCCCn1cc(S(=O)(=O)c2cc(C)ccc2C)c(=O)c2cc(F)c(F)cc21 do in these assays?
Pf Dd2 inh: inactive

How did CN(C)c1cc(N2CCCC(NC(=O)COc3ccccc3)C2)ncn1 (stereo not given) do in these assays?
Pf Dd2 inh: inactive[5.79 µM]

What do the screens show for `O=C(CC1=C2CCCCC2NC1=O)NCCc1c[nH]c2ccccc12` (stereo not given)?
Pf Dd2 inh: inactive

What do the screens show for `Cc1cn2nc(C(=O)NCCc3ccccc3)cc2c(N2CCCC2)n1`?
Pf Dd2 inh: inactive

What do the screens show for `O=C(CC(c1ccc(F)cc1)c1cn(Cc2ccccc2)c2ccc([N+](=O)[O-])cc12)N1CCOCC1` (stereo not given)?
Pf Dd2 inh: 0.18µM

Results for Cc1ccc(CN2C(=O)COC[C@H]2C(=O)NCc2ccco2)cc1 ?
Pf Dd2 inh: inactive

How did O=C1CC2(CCN(Cc3ccc(C(F)(F)F)cc3F)C2)C(=O)N1 (stereo not given) do in these assays?
Pf Dd2 inh: inactive

Results for COCCn1c(C)cnc1CCNC(=O)NCc1ccc(C)cc1 ?
Pf Dd2 inh: inactive

How did O=C(O)c1cc2c(s1)CCN(C(=O)c1ccc(F)cc1)C2 do in these assays?
Pf Dd2 inh: inactive

Results for COc1cccc(CN2CCCCCNC(=O)[C@@H]3CCC[C@@H]32)c1OC ?
Pf Dd2 inh: inactive

What do the screens show for `CCC1=C(C(=O)OC)C(c2cccc(F)c2)N2C(CC(=O)NCc3cccc(F)c3)=CSC2=N1` (stereo not given)?
Pf Dd2 inh: 2.5µM

How did CCC1=C(C(=O)OC)C(c2ccccc2)N2C(CC(=O)NCCCN3CCCC3=O)=CSC2=N1 (stereo not given) do in these assays?
Pf Dd2 inh: inactive

What do the screens show for `CCn1ccc(C(=O)N2CCCC(c3noc(COc4ccccc4F)n3)C2)n1` (stereo not given)?
Pf Dd2 inh: inactive

Results for CCCCN(CC)CCCNC(=O)c1cc2c(=O)[nH]c3ccccc3c2n1C ?
Pf Dd2 inh: 8.9µM

How did Cc1cc(C(=O)N2C[C@@H](CO)[C@H](c3ccccn3)C2)no1 do in these assays?
Pf Dd2 inh: inactive

What do the screens show for `CC1(c2cccnc2)N(Cc2ccccc2)C(=O)OC12CCN(C(=O)COc1ccccc1)CC2` (stereo not given)?
Pf Dd2 inh: 6.31µM

How did COc1ccc(NC(=O)CSc2cc(-c3ccccc3)nc(C)n2)cc1 do in these assays?
Pf Dd2 inh: inactive

What do the screens show for `O=C1Nc2ccccc2C12CCN(c1cc(C3CC(O)C3)ncn1)CC2` (stereo not given)?
Pf Dd2 inh: inactive

What do the screens show for `CC1(COc2cccnc2)COc2ccc(C(=O)NCc3ccc4c(c3)OCO4)cc2N1` (stereo not given)?
Pf Dd2 inh: inactive

Results for O=C(NCc1ccco1)C1CC(=O)N(c2n[nH]c3cccc(F)c23)C1 (stereo not given) ?
Pf Dd2 inh: inactive

What do the screens show for `CC(=O)c1ccc(NC(=O)c2cc(C)nn2-c2ccccc2)cc1`?
Pf Dd2 inh: inactive

What do the screens show for `COc1ccc(CCNC(=O)c2ccc3[nH]c(C)c(C)c3c2)cc1OC`?
Pf Dd2 inh: inactive

What do the screens show for `O=c1[nH]c(N2CCOCC2)nc2c1CCN(Cc1ccc(F)cc1)CC2`?
Pf Dd2 inh: inactive[5.79 µM]

Results for Cc1noc(C)c1-c1cc2c(c(-c3ccccc3)c1)C(=O)N(C)C2 ?
Pf Dd2 inh: inactive

How did Cc1ccc(NC(=O)c2c(C)oc3ncnc(N4CCCCC4)c23)cc1Cl do in these assays?
Pf Dd2 inh: inactive

How did Cn1nc(C2CCN(C(=O)c3ccccc3F)CC2)c2c1CCOC2 do in these assays?
Pf Dd2 inh: inactive[5.79 µM]

What do the screens show for `Cc1ccc(C)c(NC(=O)Cn2cc(S(=O)(=O)Cc3cccc(Cl)c3)c3ccccc32)c1`?
Pf Dd2 inh: inactive

Results for COc1ccc(NC(=O)CCC2CCCN(C(=O)c3ccccc3SC)C2)cc1Cl (stereo not given) ?
Pf Dd2 inh: inactive

What do the screens show for `O=C(Cn1c(-c2cccs2)cc2ccccc21)N1CCN(c2ccc(Cl)cc2)CC1`?
Pf Dd2 inh: inactive

Results for COc1cc(C(=O)NC(c2ccc(Cl)cc2)c2cc(Cl)c3cccnc3c2O)cc(OC)c1OC (stereo not given) ?
Pf Dd2 inh: 2.82µM

How did O=c1c2sc3ccccc3c2n(Cc2cccc(C(F)(F)F)c2)c(=O)n1Cc1ccc(F)cc1 do in these assays?
Pf Dd2 inh: 11µM

Results for CCN1CCN(C(c2ccccc2F)c2c(O)cc(C)n(CCOC)c2=O)CC1 (stereo not given) ?
Pf Dd2 inh: inactive

How did O=C(CCc1ccc(O)cc1)N1CC[C@H](N2CCOCC2)[C@H](CCCO)C1 do in these assays?
Pf Dd2 inh: inactive

Results for C[C@]1(CO)C2CC[C@@H](O)[C@@H](CC(=O)N3CCCC3)[C@]2(C)CC[C@H]1OC(=O)Nc1ccccc1 (stereo not given in full) ?
Pf Dd2 inh: 8.9µM

What do the screens show for `Cc1ccc(C(=O)N2CCCC3(COc4ccccc4C(=O)N3)C2)cc1` (stereo not given)?
Pf Dd2 inh: inactive

What do the screens show for `C[C@H](C(=O)NCCN1CCOCC1)C1CC[C@@]2(C)Cc3sc(NC(=O)CC(C)(C)C)nc3[C@@H](C)[C@@H]2[C@H]1O` (stereo not given in full)?
Pf Dd2 inh: inactive
